The structures appear in SMILES notation. Records with an inconclusive call do not appear. Where a call stands in place of a potency, no number is given. Calls of active or inactive are those of the source. Calls follow the shape of the dose curve; as a rule, active = well fitted activation curve with a large enough effect in the repeat runs; inconclusive = weak or mixed curves; inactive = flat fitted curve, though single readings scatter.

The results in this text go back to PubChem BioAssay (Tox21).
Potency is read from the fitted curve at half-maximal effect.

A short description of the assay: A CellTox Green Cytotoxicity Assay to monitor cytotoxicity in HepG2 cells - 24 hour (AID 1224878). Also: nearly all actives have a fitted effect of over 45% in size. The conditions noted are these: CellTox Green fluorescence; series mostly up to 76.8 µM. From the text: National Center for Advancing Translational Sciences [NCATS]
NIH Chemical Genomics Center [NCGC]
U.S. Environmental Protection Agency [EPA]
National Institutes of Environmental Health Sciences [NIEHS]
National Toxicology Program [NTP]
Cell-based models are critical for drug discovery. Determining the natural cytotoxic effects resulting from test compounds is an essential research activity. A CellTox Green Cytotoxicity Assay to monitor cytotoxicity in real time of continues cell culture during 40 hours of the compound treatment was used to screen Tox21 10K library compounds in HepG2 cells. CellTox Green Cytotoxicity Assay is a nonlytic, homogeneous, biofluorescent method to measure cytotoxicity in cell culture after experimental manipulation. The assay system uses a proprietary asymmetric cyanine dye that is excluded from viable cells but preferentially stains the dead cell's DNA. […] Viable cells produce no appreciable increases in fluorescence. Therefore, the fluorescence signal produced by the binding interaction with dead cell DNA is proportional to cytotoxicity.
The mixture of HepG2 cell suspension and reagents were dispensed at 600cells/6 ul/well in 1536-well tissue culture treated black solid bottom plates using a Multidrop dispenser. After the assay plates were incubated at a 37 C/5% CO2 incubator for 5 hours, 23 nL of compounds dissolved in DMSO, positive and negative controls was transferred to the assay plate by a pintool work station. The plates were incubated at 37 C for 40 hours. The fluorescence intensity were measured at 0h, 8h, 16h, 24h, 32h and 40h time points using ViewLux plate reader during compound treatment.
Consider `C[C@]12CC[C@H]3[C@@H](CCC4=CC(=O)CC[C@@H]43)[C@@H]1CC[C@@H]2OC(=O)CCc1ccco1`, for which the Potency result was “inactive”.

For `CCC(C)Br` (stereo not given), the Potency entry was “inactive”.

Regarding `O=[N+]([O-])c1ccc(CCl)cc1`, the Potency entry was “inactive”.

Consider `CNC(=O)CSP(=O)(OC)OC`, for which the Potency entry was “inactive”.

`CC(Cc1ccc2c(c1)OCO2)NO` (stereo not given): the Potency entry is “inactive”.

On to `CC(C)=CC1C(C(=O)OC(C#N)c2cccc(Oc3ccccc3)c2)C1(C)C` (stereo not given), for which the Potency entry was “inactive”.

On to `ClC1=C(Cl)[C@]2(Cl)[C@H]3[C@H]([C@@H]4C=C[C@H]3C4)[C@@]1(Cl)C2(Cl)Cl`, for which the Potency is 54.9 µM (active).

Regarding `C=Cc1cccc(CCl)c1`, the Potency result was “inactive”.

Regarding `c1ccc2c(c1)cc1ccc3cccc4ccc2c1c34`, the Potency result is “inactive”.

For `O=C(Cl)c1ccccc1F`, the Potency result was “inactive”.

Regarding `COc1c2c(cc3c1OCO3)CCN(C)C2`, the Potency entry was “inactive”.

As for `FC(F)C(F)(F)OCC(Cn1cncn1)c1ccc(Cl)cc1Cl` (stereo not given), the Potency is 48.7 µM (active).

Turning to `ClC1(Cl)C2(Cl)C3(Cl)C4(Cl)C(Cl)(Cl)C5(Cl)C3(Cl)C1(Cl)C5(Cl)C24Cl` (stereo not given), the Potency entry is “inactive”.

`COc1ccc2c3c1O[C@H]1[C@H](O)CC[C@H]4[C@@H](C2)N(C)CC[C@@]341`: the Potency result is “inactive”.

As to `CC(C)NCC(O)c1ccccc1Cl` (stereo not given), the Potency entry is “inactive”.

As to `BrCC(Br)(Br)Br`, the Potency entry was “inactive”.

Turning to `CC(C)N(C(=O)CCl)c1ccccc1`, the Potency result is “inactive”.

Regarding `C#CCC1=C(C)C(OC(=O)C2C(C=C(C)C)C2(C)C)CC1=O` (stereo not given), the Potency result was “inactive”.

`Nc1nc(N)nc(Cl)n1`: the Potency entry was “inactive”.

On to `CNC(=O)Oc1cc(C)cc(C(C)C)c1`, for which the Potency result is “inactive”.

Turning to `O=S1OCC2C(CO1)C1(Cl)C(Cl)=C(Cl)C2(Cl)C1(Cl)Cl` (stereo not given), the Potency is 48.9 µM (active).

As for `O.O.O.O.O.O.O=S(=O)([O-])[O-].[Ni+2]`, the Potency entry is “inactive”.

On to `CCCCCON=O`, for which the Potency entry was “inactive”.

For the compound `CCOC(=O)CCN(SN(C)C(=O)Oc1cccc2c1OC(C)(C)C2)C(C)C`, the Potency result is “inactive”.

With `Cc1ccc2cc3c(ccc4ccccc43)c3c2c1CC3`, the Potency result was “inactive”.

Regarding `CCCCn1cc[n+](C)c1` (tested in a mixture with another compound), the Potency result was “inactive”.

As for `COc1cnc(OC)n2nc(NS(=O)(=O)c3c(OCC(F)F)cccc3C(F)(F)F)nc12`, the Potency result was “inactive”.

On to `CN(C)c1ccc(N)cc1`, for which the Potency entry is “inactive”.

Take `CC[C@H](C)[C@H]1O[C@]2(C=C[C@@H]1C)C[C@@H]1C[C@@H](C/C=C(\C)[C@@H](O[C@H]3C[C@H](OC)[C@@H](O[C@H]4C[C@H](OC)[C@@H](NC)[C@H](C)O4)[C@H](C)O3)[C@@H](C)/C=C/C=C3\CO[C@@H]4[C@H](O)C(C)=C[C@@H](C(=O)O1)[C@]34O)O2`: the Potency was 11 µM (active).

In the case of `CCN(CC)C(=O)N[C@@H]1C=C2c3cccc4[nH]cc(c34)C[C@@H]2N(C)C1`, the Potency result is “inactive”.

As to `O=C(N[C@H]1N=C(c2ccccc2F)c2cccc3c2N(CC3)C1=O)c1cc2ccccc2[nH]1`, the Potency entry was “inactive”.

Consider `COP(=S)(OC)Oc1nc(Cl)c(Cl)cc1Cl`, for which the Potency entry is “inactive”.

Turning to `COc1nc(C)nc(NC(=O)NS(=O)(=O)c2ccccc2Cl)n1`, the Potency entry is “inactive”.

Regarding `OCC(Br)CBr` (stereo not given), the Potency result is “inactive”.

With `CC(Cc1ccc(O)cc1)NCC(O)c1cc(O)cc(O)c1` (stereo not given), the Potency result is “inactive”.

`COP(=S)(OC)Oc1ccc([N+](=O)[O-])c(C)c1`: the Potency result was “inactive”.

With `C=CCBr`, the Potency entry was “inactive”.

As for `ClSC(Cl)(Cl)Cl`, the Potency entry is “inactive”.

As for `C=CCOC(=O)c1ccccc1N`, the Potency result was “inactive”.

Consider `CCC1(CC)C(=O)N=C(O)NC1=O`, for which the Potency entry was “inactive”.
